Compound activity: PubChem, several laboratories
Plk1 PBD FP: Plk1 polo box domain binding inhibitors, primary screen, biochemical, fluorescence polarization; Serine/threonine-protein kinase PLK1 (Homo sapiens), P53350; Plk1 PBD phosphopeptide binding; inhibition, %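 (tested at about 20 µM)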; 97,000 tested, 0.13% active; in the data active means inhibition above about 34%, passing the limit was not always enough
Pyk2 oligo antag: antagonists of Pyk2 self-association, primary screen, Q293 cells, FERM NanoBiT luminescence, HTS; AID 1347419, 2020; 99,000 tested, 0.83% active; Protein-tyrosine kinase 2-beta (Homo sapiens), Q14289; z-score (the deposit names both 25 µM and 10 µM); stronger effect = lower value;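 active means Z-score of -3 or lower, scaled per plate to the spread of control and sample wells; inactive means z-score above -3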;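 further: negative z-score means lost luminescence so less FERM oligomerization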
DAT uptake mod: changed hDAT dopamine uptake under cocaine IC80, either direction, primary screen, cocaine antagonist project, cell-based, LLC-PK1 hDAT, [14C]-dopamine uptake, MLSMR; Sodium-dependent dopamine transporter (Homo sapiens), Q01959; LLC-PK1 hDAT cells, [14C]-dopamine uptake with cocaine IC80; actives deviate in either direction; B-score at 10 µM; 110,000 tested, 1.3% active; AID 449768, 2010;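 active means Z score or B-score, a plate-position-corrected score, falls beyond the plate's 99.7% confidence bounds, in either direction; inactive means both scores lie inside the 99.7% bounds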;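 further: scored against the spread of the other compound wells on the same plate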
Target sequence (Q01959 whole entry, looked up): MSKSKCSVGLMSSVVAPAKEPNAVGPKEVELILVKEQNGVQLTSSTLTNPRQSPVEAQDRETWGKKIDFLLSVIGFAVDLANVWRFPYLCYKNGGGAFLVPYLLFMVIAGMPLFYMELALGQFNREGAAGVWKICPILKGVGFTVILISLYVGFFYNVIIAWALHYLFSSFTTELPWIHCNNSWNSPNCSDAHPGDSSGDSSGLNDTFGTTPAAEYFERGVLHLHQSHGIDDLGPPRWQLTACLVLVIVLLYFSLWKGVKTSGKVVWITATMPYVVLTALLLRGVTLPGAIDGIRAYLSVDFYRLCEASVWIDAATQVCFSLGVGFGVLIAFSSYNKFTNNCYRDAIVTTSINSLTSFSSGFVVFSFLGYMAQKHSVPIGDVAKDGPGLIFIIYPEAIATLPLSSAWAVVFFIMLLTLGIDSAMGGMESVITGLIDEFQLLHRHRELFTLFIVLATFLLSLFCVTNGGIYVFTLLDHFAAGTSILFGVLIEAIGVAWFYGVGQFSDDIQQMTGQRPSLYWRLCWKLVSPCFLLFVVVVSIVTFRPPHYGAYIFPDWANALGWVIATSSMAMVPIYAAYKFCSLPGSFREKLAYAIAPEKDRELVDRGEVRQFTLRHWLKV
sdo1 growth: growth rescue of sdo1-depleted yeast, primary screen, S. cerevisiae, bone marrow failure model; S. cerevisiae sdo1-depleted JHY4D growth rescue, OD600 30 h; stronger effect = higher value; pdr5 snq2 efflux-pump mutant strain; z-score at 10 µM; 140,000 tested, 0.21% active; AID 817, 2007;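 active means z-score above 3 at both the 24 hr and the 30 hr optical density reads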;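 further: z-score against mean and SD of all compound wells on the same plate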
PLK1 inh: human PLK1 kinase inhibitors, primary screen, biochemical, TR-FRET | recombinant PLK1 kinase, TR-FRET peptide phosphorylation | inhibition, % at 10 µM | 97,000 tested, 0.53% active | Serine/threonine-protein kinase PLK1 (Homo sapiens), P53350;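 active means inhibition of 50% or more in the single-concentration screen; inactive means inhibition below 50%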;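 further: 0% = DMSO max control and 100% = H-89 dihydrochloride min control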
Cav32 inh: Cav3.2 calcium influx blockers – cell-based, Fluo-4 calcium fluorescence, FDSS, MLSMR library, primary screen; Cav3.2-expressing cells; stronger effect = lower value; B-score at 10 µM; 100,000 tested, 4% active;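 active means single-dose well whose peak fluorescence ratio is a statistical outlier from its plate by either plate-standardised score or position-corrected B-score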
* hit, by the source's call; . = not tested or not shown. This is a sample that favours compounds with a hit; in the whole collection about 4.7% have one here.

SMILES | Plk1 PBD FP | Pyk2 oligo antag | DAT uptake mod | sdo1 growth | PLK1 inh | Cav32 inh
O=C(c1cccs1)c1cn(Cc2ccccc2Cl)c2ccccc12 | -29 | -0.72 | 0.64 | -1.6 | -15 | -6.2*
COC(=O)C(O)(c1ccc(N(C)S(=O)(=O)c2ccccc2)cc1)C(F)(F)F (centres undefined) | . | -1.5 | 1.1 | -1.2 | . | -0.86
CC(C)=CCc1c(O)cc2c(c1O)C(=O)CC(c1ccc(O)cc1)O2 (centres undefined) | . | . | 0.84 | . | . | 0.26
CCS(=O)(=O)NCc1nnc2n1-c1ccc(Cl)cc1C(c1ccccc1)=NC2 | . | -0.38 | . | 0.7 | . | .
CC(C)c1oc(=O)cc2c1[C@@H](O)[C@H]1OC(=O)[C@@]3(C)C[C@@H](O)[C@@H](O)[C@@]2(C)C13 (some centres undefined) | . | . | -0.68 | 0.21 | . | 0.43
C=CCN1C(=O)/C(=C\c2ccc(N3CCOCC3)o2)C(=O)NC1=S | . | . | . | -0.22 | . | .
Oc1ccc2c3c1O[C@H]1c4oc5ccccc5c4C[C@@]4(O)[C@@H](C2)N(CC2CC2)CC[C@]314 | . | . | -1.1 | . | . | -3.8
CC(=NCc1cccnc1)c1c(O)n(C2CCCCC2)c(=O)[nH]c1=O | 4 | -1.9 | 0.1 | 0.28 | -5 | 0.72
COc1ccccc1/C=C1/C(=N/O)C2CCN1CC2 | . | 0.48 | -0.85 | 0.04 | . | 0.29
CCOP(=O)(C#CC(C)(C)C)C1(O)CCCCC1 (centres undefined) | . | -0.42 | 1.5 | 0.81 | . | 0.47
CCC1(c2ccc(N)cc2)CCC(=O)NC1=O (centres undefined) | . | . | -0.8 | . | . | 0.33
Cc1ccc2nc3c(cc2c1)CC1(C(=O)N(C)C(=O)N(C)C1=O)C1CCCCN31 (centres undefined) | 11 | -0.05 | 2.9* | -1.8 | -1 | 0.11
CNC(C(=O)c1ccccc1)C(OC)c1ccc(C)cc1 (centres undefined) | . | . | . | 0.54 | . | .
CN1C(=O)c2ccccc2NC(=O)C1Cc1ccccc1 (centres undefined) | . | . | 0.11 | . | . | 0.27
CCOC(=O)C1(c2ccccc2)CCN(CCC(C#N)(c2ccccc2)c2ccccc2)CC1 | . | . | 0.39 | . | . | -7.5*
COC(=O)C1=C(c2cc3ccccc3s2)C[C@@H]2CC[C@H]1N2C(=O)NCc1ccc(F)cc1 | . | . | 0.072 | . | . | -3.4*
CCOC(=O)C(O)(c1ccc(N(CC)S(=O)(=O)c2ccc(C)cc2)cc1)C(F)(F)F (centres undefined) | 13 | -2 | 0.1 | 0.16 | -6 | -6.2*
Cc1ccccc1Cc1c(C)nc2nc(SCC(=O)N3CCC4(CC3)OCCO4)nn2c1C | 3 | 1.1 | -0.37 | 0.49 | 8 | 2.9
CN1C(=O)C(=Cc2ccccc2Oc2ccc(Cl)cc2)C(=O)N(C)C1=O | -10 | -3.9* | -0.23 | -0.2 | -9 | -1.8
O=C(Nc1ccc(Br)cc1)c1nn(C23CC4CC(CC(C4)C2)C3)cc1Br | -30 | -0.55 | 3* | -1.8 | -8 | -3.4
CC(=O)c1ccc2c(c1)C1C(Cl)C(Sc3ccccc3[N+](=O)[O-])CC1C(c1ccccc1[N+](=O)[O-])N2 (centres undefined) | 10 | -3.4* | -0.059 | -1.4 | -3 | -1.4
O=C(Cn1ncc2c3ccccc3n(Cc3ccc(F)cc3)c2c1=O)N1CCC2(CC1)OCCO2 | -7 | -0.59 | 0.75 | -1.6 | -9 | -8*
CC(=O)OC1C2CCCC1C(N1CCCC1)CC2 (centres undefined) | 24 | 0.22 | -0.87 | 0.55 | -19 | -0.16
COc1ccc(P2(=O)Nc3ccccc3N2)cc1 | -15 | -0.75 | 0.22 | 0.79 | 0 | -2.1*
CCN(c1ccc(C(O)(C(=O)OC)C(F)(F)F)cc1)S(=O)(=O)c1ccc(C)cc1 (centres undefined) | -8 | -1 | 0.62 | -0.08 | -2 | -4.9*
SMILES | Plk1 PBD FP | Pyk2 oligo antag | DAT uptake mod | sdo1 growth | PLK1 inh | Cav32 inh
Cc1nn(-c2ccccc2)c(Cl)c1C1C(C#N)=C(N)Oc2c1c(=O)oc1ccccc21 (centres undefined) | 13 | -3.2* | -0.3 | -1.1 | 2 | .
CC(Cc1ccccc1)[n+]1cc(/N=C(\[O-])N(C)C)on1 (centres undefined) | -10 | -0.12 | 1.4 | 0.14 | -3 | 0.35
C[N+]1(C)CCC(OC(=O)C(c2ccccc2)c2ccccc2)CC1 | . | . | 0.094 | . | . | -4.4*
CN1C[C@H](CNC(=O)OCc2ccccc2)C[C@@H]2c3cccc4c3c(cn4C)C[C@H]21 | . | . | -1.4 | -0.69 | . | -4.4*
COC(=O)C1=CO[C@@H](C)[C@H]2CN3CC[C@]4(C(=O)Nc5ccccc54)[C@@H]3C[C@H]12 | . | . | -0.33 | . | . | 0.72
CC(C)N(CC(O)c1cccc([N+](=O)[O-])c1)C(C)C (centres undefined) | -16 | 1.2 | -0.019 | 0.09 | -4 | 0.14
COc1ccc(OCC(=O)N2CCN(Cc3nc4cc([N+](=O)[O-])ccc4n3C)CC2)cc1 | . | . | . | -0.72 | . | .
CN1C(=O)C(=Cc2ccccc2OCc2ccc(Cl)cc2)C(=O)N(C)C1=O | . | . | . | -2 | . | .
Cc1ccc2nc3c(cc2c1)CC1(C(=O)N(C)C(=O)N(C)C1=O)C1COCCN31 (centres undefined) | -7 | 2.1 | 0.23 | 1.2 | -8 | 0.54
Cc1cc(C)n(CCOC(=O)C2C(C=C(Cl)Cl)C2(C)C)n1 (centres undefined) | 3 | -0.27 | -0.73 | -1.2 | -14 | -6.6*
CN1C(=O)/C(=C/c2ccc(N3CCCCCC3)o2)C(=O)NC1=S | -86 | -0.13 | 0.4 | -0.43 | -42 | -4.5*
CCOC(=O)C1=C(C)OC(N)=C(C(=O)OCC)C12C(=O)Nc1ccc(Br)cc12 (centres undefined) | -15 | 0.52 | 0.0022 | 0.6 | 1 | -3.8*
CC1CCN(S(=O)(=O)c2ccc(NN=C(C#N)C#N)cc2)CC1 | -1 | . | -0.57 | -0.68 | -21 | -8.4*
CN1C(=O)/C(=C\c2ccc(N3CCCCC3)o2)C(=O)NC1=S | -121 | -2.3 | -0.14 | 0.03 | -55 | -4.8*
CCN(CC)S(=O)(=O)c1cc(NC(=O)C(C)N2CC=C(c3ccccc3)CC2)ccc1C (centres undefined) | . | . | . | -0.96 | . | .
CCCCCCCC(=O)NC(Oc1ccccc1[N+](=O)[O-])C(Cl)(Cl)Cl (centres undefined) | -12 | -0.96 | 0.5 | -1.1 | -2 | -6.9*
Nc1c(C(=O)NC2CCCC2)c2nc3ccccc3nc2n1CC1CCCO1 (centres undefined) | -21 | -0.24 | 0.73 | -2 | -9 | -6.4*
COc1ccc(Oc2cc(NC(=O)c3nn(C)cc3[N+](=O)[O-])cc([N+](=O)[O-])c2)cc1 | -8 | -3.7* | -0.097 | -0.73 | -11 | 0.51
CC(C)(C)n1c(O)c(C=Nc2ccc3c(c2)CCC3)c(=O)[nH]c1=O | -16 | 0.32 | 0.4 | -1.5 | -12 | -2.3
CCCCn1c(O)c(C(C)=NC(Cc2c[nH]c3ccccc23)C(=O)OC)c(=O)[nH]c1=O (centres undefined) | -15 | -1.5 | 2.7* | -0.49 | -8 | -4.3*
